Measurements published in PubChem BioAssay (EPA / NIEHS).
Records with an inconclusive call do not appear. Calls of active or inactive are those of the source. The calls were made as follows: active = hit-call score of the fitted dose curve at least 0.9, where 1 is the maximum; inconclusive = response in the unintended direction; inactive = score below 0.9.

Target: human CYP2C9, CYP2C9 (gene 1559) (UniProt P11712)
Assay: NVS_ADME_hCYP2C9: NovaScreen (NVS) CYP450-related Enzyme Activity (ADME) Assay for human CYP2C9 (AID 2283108)
Experimental: NVS_ADME_hCYP2C9 is a biochemical, single-readout assay that uses extracted gene-proteins from SF9 in a cell-free assay. Measurements were taken 0.75 hour after chemical dosing in a 96-well plate.NVS_ADME_hCYP2C9 is one of one assay component(s) measured or calculated from the NVS_ADME_hCYP2C9 assay. It is designed to make measurements of enzyme activity, a form of enzyme reporter, as detected with fluorescence intensity signals by Fluorescence technology.Data from the assay component NVS_ADME_hCYP2C9 was analyzed into 1 assay endpoint. This assay endpoint, NVS_ADME_hCYP2C9, was analyzed in the positive analysis fitting direction relative to Acetonitrile as the negative control and baseline of activity. Using a type of enzyme reporter, loss-of-signal activity can be used to understand changes in the enzymatic activity as they relate to the gene CYP2C9. Furthermore, this assay endpoint can be referred to as a primary readout, because this assay has produced multiple assay endpoints where this one serves a enzymatic activity function. To generalize the intended target to other relatable targets, this assay endpoint is annotated to the cyp intended target family, where the subfamily is xenobiotic metabolism.
Binding assays used specific radioligands (tritiated, iodinated) with non-radioactive competitive displacement ligands in agonist or antagonist protocols (as indicated) and various reference compounds and inhibitors to titrate specific binding to receptors and transporters. Most enzyme assays (CYPs, kinases, phosphatases, proteases, HDACs) used recombinant protein and specific substrates (fluorescence mostly, some colorimetric and radioactive) and inhibitors, followed by a biochemical separation of substrate and product. All assays for the biochemical HTS were initially run in duplicate at a single concentration (10 uM for CYP450 assays and 25 uM for all others). […] Each assay was run with positive and negative controls, and concurrent controls on every plate. The follow-up (secondary) screen tested active chemical-pairs in concentration series, as well as a few additional assays not tested in the primary screen, some selected negative inactives, and several cases re-run in the concentration series for confirmatory purposes.

human CYP2C9, CYP2C9 (gene 1559), sequence (P11712 whole entry, looked up): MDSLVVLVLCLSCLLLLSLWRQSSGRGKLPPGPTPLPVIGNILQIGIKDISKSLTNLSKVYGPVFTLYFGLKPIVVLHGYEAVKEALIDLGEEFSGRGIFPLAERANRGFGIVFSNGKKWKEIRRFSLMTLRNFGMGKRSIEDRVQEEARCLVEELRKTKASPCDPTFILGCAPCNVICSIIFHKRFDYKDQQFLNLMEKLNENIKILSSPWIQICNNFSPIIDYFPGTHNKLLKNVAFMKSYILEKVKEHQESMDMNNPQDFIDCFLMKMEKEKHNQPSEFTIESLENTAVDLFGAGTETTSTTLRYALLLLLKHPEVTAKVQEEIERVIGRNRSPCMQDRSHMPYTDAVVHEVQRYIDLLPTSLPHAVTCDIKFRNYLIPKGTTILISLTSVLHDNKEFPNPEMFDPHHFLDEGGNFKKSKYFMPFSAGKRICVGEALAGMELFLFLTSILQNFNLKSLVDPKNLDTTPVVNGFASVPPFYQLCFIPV

| Compound | AC50 | outcome |
| --- | --- | --- |
| CCN(CC)C(=S)SSC(=S)N(CC)CC | 3.12 µM (active) |  |
| C=CCc1cc(S(=O)(=O)c2ccc(O)c(CC=C)c2)ccc1O | 0.118 µM (active) |  |
| CC[C@H](C)C(=O)O[C@H]1C[C@H](O)C=C2C=C[C@H](C)[C@H](CC[C@@H](O)C[C@@H](O)CC(=O)O)[C@H]21 |  | inactive |
| CCCCCCCCCC | 15.1 µM (active) |  |
| CC(C)C(=O)Nc1ccc([N+](=O)[O-])c(C(F)(F)F)c1 |  | inactive |
| OC(Cn1cncn1)(Cn1cncn1)c1ccc(F)cc1F |  | inactive |
| CCCCCCCC/C=C\CCCCCCCC(=O)OC[C@@H](O)[C@H]1OC[C@H](O)[C@H]1O | 16.5 µM (active) |  |
| c1ccc(C(O[C@@H]2CCCN(CCc3ccc4c(c3)OCO4)C2)c2ccccc2)cc1 | 6.98 µM (active) |  |
| CCCOc1ccc(S(=O)(=O)N2CCN(CC)CC2)cc1-c1nc2c(CC)n(Cc3ccccn3)nc2c(=O)[nH]1 | 2.98 µM (active) |  |
| Cc1nccn1-c1ccc(Sc2cccc(C3(C(N)=O)CCOCC3)c2)cc1 | 5.01 µM (active) |  |
